The record followed here is PubChem BioAssay (NCI).

What all share (assay): NCI-60 one-dose screen, 48 h (100 = growth as untreated, 0 = no growth, -100 = all killed)
What all share (details): 10 µM unless noted

Test [1] concerns SR leukemia.
For test [2], the system named is RPMI-8226 leukemia.
Test [3] concerns OVCAR-8 ovarian.
Test [4] has as its system OVCAR-5 ovarian.
Test [5] deals with OVCAR-4 ovarian.
In test [6] the test system is SK-OV-3 ovarian.
Test [7] relates to IGROV1 ovarian.
Test [8] deals with OVCAR-3 ovarian.
In test [9] the test system is HS 578T breast.
For test [10], the system named is NCI/ADR-RES ovarian.
Test [11] deals with T-47D breast.
Test [12] relates to BT-549 breast.
The subject of test [13] is SW-620 colon.
Test [14] relates to MCF7 breast.
Test [15] concerns HCT-116 colon.
Test [16] relates to HCC-2998 colon.
Test [17] concerns KM12 colon.
Test [18] concerns MDA-MB-435 melanoma.

This is part of a sample that, as a whole, favours compounds with a hit. Of some 83,000 tested, about 20% had one in any assay.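 Growth was measured after 48 h exposure to one concentration of compound in 96-well plates. Values under 10 count as active.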 A number with no mark means an inactive call. Activity calls are given as the source filed them.

As to `COc1cc(-c2noc(C[C@@H](NC(=O)OCc3ccccc3)C(C)C)n2)cc(OC)c1OC`, the growth in test [1] is 95%; in test [2] it was 106%; in test [3] it was 100%; in test [4] it was 97.3%; in test [5], 102%; in [6], 94.5%. Moreover, the growth was 99.5% in [7]; 110% in test [8]; 97.2% in test [9]; 104% in test [10]; 90.2% in test [11]; 105% in test [12]. Besides, the growth in test [13] was 98.5%; in test [14] it was 87.3%; in test [15], 101%; in test [16] it was 103%; in test [17], 105%.

On to `Oc1ccc(CSc2nnc(-c3ccccc3)o2)c2cccnc12`, for which the growth in test [1] was 36.8%; in test [2], 14.1%; in test [3], 17.5%; in test [4], 74%; in [5], 16.5%; in [6], 10.8%. Besides, the growth in test [7] is 18.5%; in test [8], 28.2%; in test [9], -3.94% (active); in test [10], 11.1%; in test [11], 4.16% (active); in test [12] it was 29.4%. Besides, the growth in [13] is 14.5%; in test [14] it was 9.21% (active); in test [15] it was 16.6%; in test [16] it was 37.6%; in [17], 17.3%.

`CN1CCN(c2ccc3c(c2)nc(NNC(=O)c2ccncn2)c2cccn23)CC1`: the growth in test [1] was 14.9%; in test [2], 24.5%; in test [3], 21.8%; in test [4], 54%; in [5], 36.4%; in test [6] it was 25%. The growth is 22.4% in test [7]; 38% in [8]; 71.3% in test [9]; 18.8% in test [10]; 32.7% in [11]; 45.2% in test [12]. The growth was 27.5% in test [18]; 22.8% in [13]; 23.6% in [15]; 22.3% in [16]; 17.4% in test [17].

In the case of `CSc1ccc(/C(=N/N=C(N)N)c2ccccc2)cc1`, the growth is 19.7% in [1]; 17.9% in test [2]; 29.5% in [3]; 48.3% in test [4]; 67.2% in test [5]; 66.2% in test [6]. In addition, the growth in [7] is 21.8%; in test [8], 2.28% (active); in test [9] it was 31.8%; in [11], 70.9%; in test [12] it was 53.8%; in [18] it was -18% (active). Moreover, the growth in test [13] is 25.7%; in [14], 11.7%; in test [15] it was 13%; in [16], 9.99% (active); in test [17], 17.2%.

As for `O=c1[nH]c(CCl)nc2c1cnn2-c1ccccc1`, the growth in test [1] is 87.1%; in [2], 82.5%; in [3] it was 104%; in test [4] it was 114%; in test [5], 111%; in test [6], 122%. Also, the growth in test [7] is 95.9%; in test [8], 100%; in test [9] it was 111%; in [11], 95.2%; in [12], 94.1%; in [18], 104%. In addition, the growth in test [13] was 102%; in test [14], 79.5%; in [15], 94.9%; in [16], 105%; in test [17] it was 101%.

On to `CCNC(=O)Oc1ccc(/C(=C(/C)c2ccc(Cl)cc2)c2ccc(OCCN(C)C)cc2)cc1`, for which the growth in [1] is 42.4%; in test [2], 19.3%; in [3], 87.9%; in test [4] it was 84.9%; in test [5] it was 71.6%; in test [6], 94.2%. Moreover, the growth is 64.4% in test [7]; 77.8% in test [8]; 80.8% in [9]; 54.8% in test [11]; 77% in [12]; 91.6% in test [18]. For the same compound, the growth in test [13] is 82.2%; in test [14] it was 18.1%; in test [15] it was 43%; in [16], 81.2%; in test [17] it was 89.8%.

As to `NS(=O)(=O)c1ccc(Nc2nc(N/N=C/c3ccc(C(F)(F)F)cc3)nc(Nc3ccccc3)n2)cc1`, the growth in test [1] was 7.13% (active); in [2], -5.16% (active); in [3], 33%; in [4], 67.5%; in test [5], 40.9%; in test [6] it was 55.5%. In addition, the growth is 31.2% in test [7]; 11.7% in test [8]; 8.82% (active) in [9]; 87.4% in [10]; 31.3% in test [11]; 48.9% in test [12]. Moreover, the growth in test [13] was 54.8%; in test [14], 10.3%; in [15], 9.73% (active); in [16] it was 53.1%; in [17] it was 21.7%.

`CCN1C(=O)N(CC)C2SC(N/N=C/c3ccc(OC)cc3)=NC21` (stereo unspecified): the growth in test [1] was 19.3%; in test [2] it was 17.6%; in test [3], 26%; in test [4] it was 36.8%; in test [5], 69.1%; in test [6], 62.4%. Further, the growth in test [7] is 23.2%; in test [8], -13.1% (active); in [9], 31.9%; in [10] it was 2.95% (active); in test [11], 80.9%; in test [12] it was 18.9%. The growth was 20.2% in test [13]; 15.2% in [14]; 6.83% (active) in test [15]; 13.5% in [16]; 13.9% in [17].
